Test results: ChEMBL document CHEMBL1157539, “Thousands of chemical starting points for antimalarial lead identification” (Nature, 2010)
Several values for one entry are separate records, joined by “and”; a condition that tells them apart may be missing. Equal entries are not always repeated.

Experiments:
Plasmodium falciparum [1] = experiment: GSK_TCMDC: Inhibition of Plasmodium falciparum 3D7 in whole red blood cells, using parasite LDH activity as an index of growth. Test compounds present at 2uM; type: functional
Plasmodium falciparum [2] = experiment: GSK_TCMDC: Inhibition of Plasmodium falciparum Dd2 in whole red blood cells, using parasite LDH activity as an index of growth. Test compounds present at 2uM; type: functional

Row | Compound | Inhibition (Plasmodium falciparum [1]) | Inhibition (Plasmodium falciparum [2])
1 | CC/N=C(/NCCCCCCN/C(=N/CC)NCc1ccccc1)NCc1ccccc1.I | 96% | 95%
2 | CN(Cc1cnc2nc(N)nc(N)c2n1)c1ccc(C(=O)N[C@H](CCC(=O)OC(C)(C)C)C(=O)N[C@@H](CCC(=O)OC(C)(C)C)C(=O)OC(C)(C)C)cc1 | 85% | 1%
3 | CCCCCCn1ccc2c3c(N)nc(N)nc3ccc21 | 99% | 91%
4 | Cc1nc(C)c(-c2ccc(Oc3ccc(Cl)cc3)cc2)c(O)c1I | 88% | 49%
5 | Nc1nc(N)c2c(ccc3c2ccn3Cc2cccc(F)c2)n1 | 100% | 99%
6 | CCN(CC)CCCN(CCCN(CC)CC)c1cc(C)nc(Nc2ccc(Br)cc2)n1.Cl | 100% | 40%
7 | Cl.Clc1ccc(CNCCCCCCCNCc2ccc(Cl)c(Cl)c2)cc1Cl | 99% | 49%
8 | CN(Cc1cnc2nc(N)nc(N)c2n1)c1ccc(C(=O)N[C@@H](CCC(=O)O)C(=O)O)cc1 [METHOTREXATE] | 91% and 92% | 44% and 66%
9 | CC(=O)Oc1c(Br)c(C)nc(C)c1-c1ccc(Oc2ccc(OC(F)(F)F)cc2)cc1 | 98% | 97%
10 | CCNC(=O)CCc1cccc(Br)c1 | 89% | 54%
11 | CCS(=O)(=O)O.N=C(N)NC(=O)Nc1ccc(Cl)c([N+](=O)[O-])c1 | 97% | 9%
12 | Cc1[nH]c(C)c(-c2ccc(Oc3ccccc3)cc2)c(=O)c1Br | 96% | 97%
13 | CC(C)c1ccc2c(c1)C(=O)c1ccc(C(=O)O)cc1S2(=O)=O | 93% | 83%
14 | Nc1nc(N)c(-c2ccccc2)c(=O)[nH]1 | 83% | 0%
15 | CCC(=C(CC)c1ccc(O)c(CNC2CCCCC2)c1)c1ccc(O)c(CNC2CCCCC2)c1.Cl | 100% | 100%
16 | CCCOc1cc2c(cc1OCCC)C(C=Cc1ccc(Cl)cc1Cl)=NC(C)C2.Cl (centres undefined) | 90% | 75%
17 | N=C(N)NC(=O)Nc1cc(Br)c(Cl)c(C(F)(F)F)c1 | 100% | 91%
18 | COc1ccc2c(c1CNCCCCCCNCc1c(OC)ccc3c1CCCC3)CCCC2 | 94% | 7%
19 | Nc1nc(N)c2c3c(ccc2n1)CCC3 | 92% | 2%
20 | Cl.Oc1cc2ccccc2cc1CNC1CCCCC1 | 98% | 89%
21 | COc1ccc(OC)c(CC2c3ccc(Br)c(O)c3CCN2C)c1.Cl (centres undefined) | 98% | 97%

Row | Compound | Inhibition (Plasmodium falciparum [1]) | Inhibition (Plasmodium falciparum [2])
22 | Cc1[nH]c(C)c(-c2ccc(Oc3ccc(Cl)cc3)cc2)c(=O)c1C | 96% | 95%
23 | CCN(CC)CCCC(C)Nc1ccnc2cc(C#N)ccc12 (centres undefined) | 100% | 80%
24 | CC1CCNc2ccc(Cc3cnc(N)nc3N)cc21.Cl (centres undefined) | 82% | 0%
25 | Cc1nc(N)nc(N)c1-c1ccc(Br)c(Br)c1 | 94% | 1%
26 | CC(C)C(=O)Nc1c(F)cc(F)cc1CCc1ccc(O)cc1 | 90% | 91%
27 | COc1cc(CCNC(=O)Cc2ccc3ccccc3c2)ccc1OCc1ccccc1 | 93% | 61%
28 | Cc1nc(N)nc(N)c1-c1cc(Cl)c(Cl)c(Cl)c1 | 97% | 0%
29 | COc1cc2c(cc1OC)C(C)(C)CN1Cc3c(c(CO)c(OC)c(OC)c3OC)CC21.Cl (centres undefined) | 95% | 9%
30 | Cc1nc(NCc2ccccc2)cc(Nc2cc(NCc3ccccc3)nc(C)n2)n1 | 90% | 32%
31 | CN(C)S(=O)(=O)n1ncc2c3c(N)nc(N)nc3ccc21.Cl | 96% | 0%
32 | C=CCOc1ccc(Cc2cnc(N)nc2N)cc1CCC | 93% | 0%
33 | CC(=NNC(S)=NCCc1ccccn1)c1ccccn1 | 100% | 95%
34 | COc1ccc(Cc2cnc(N)nc2N)cc1OCCCOc1ccccc1 | 91% | 4%
35 | CCCCNCc1cc(Cl)c2ccccc2c1O.Cl | 100% | 100%
36 | COc1cc(Cc2cnc(N)nc2N)cc(OCCCCC#N)c1OC | 86% | 0%
37 | CCCCCCCc1c(C)[nH]c2ccc(F)cc2c1=O | 98% | 96%
38 | Cc1[nH]c(C)c(-c2ccc(Oc3ccc(C(F)(F)F)cc3)cc2)c(=O)c1Br | 97% | 97%
39 | C=CCn1ccc2c3c(N)nc(N)nc3ccc21 | 89% | 91%
40 | CC1CCN(Cc2c(O)ccc3c(CN4CCC(C)CC4)c(O)ccc23)CC1.Cl | 100% | 86%
41 | COc1cc(Cc2cnc(N)nc2N)cc(OCCCS(=O)(=O)O)c1OC | 88% | 0%
42 | CCCCc1cc(Cc2cnc(N)nc2N)cc(OC)c1OC.Cl | 86% | 0%

Row | Compound | Inhibition (Plasmodium falciparum [1]) | Inhibition (Plasmodium falciparum [2])
43 | Cc1cc(=O)c(-c2ccc(Oc3ccc(OC(F)(F)F)cc3)cc2)c(C)[nH]1 | 93% | 61%
44 | CCCOc1ccc(CNCCCCCCNCc2ccc(OCCC)c3ccccc23)c2ccccc12.CS(=O)(=O)O | 100% | 96%
45 | COc1ccc(Cc2c(Cl)nc3nc(N)nc(N)c3c2C)cc1 | 94% | 3%
46 | COCCOCCOCCn1ccc2c3c(N)nc(N)nc3ccc21 | 97% | 0%
47 | CCCCN(CCCC)Cc1cc(N(C)c2ccc([N+](=O)[O-])cn2)ccc1O.O=C(O)C(=O)O | 98% | 98%
48 | Cc1nc(C)c(-c2ccc(Oc3cccc(OC(F)(F)F)c3)cc2)c(O)c1Br | 100% | 96%
49 | CCOc1cc2ncnc(Nc3ccc(OCc4ccccc4OC)c(OC)c3)c2cc1OCC.Cl | 97% | 52%
50 | CC(=O)Oc1c(Cl)c(C)nc(C)c1-c1ccc(Oc2ccc(OC(F)(F)F)cc2)cc1 | 97% | 98%
51 | Cl.c1ccc2c(c1)cc(CNCCCN1CCN(CCCNCc3cc4ccccc4c4ccccc34)CC1)c1ccccc12 | 100% | 98%
52 | Cc1[nH]c(C)c(-c2ccc(Oc3cccc(C(F)(F)F)c3)cc2)c(=O)c1Br | 99% | 97%
53 | Nc1nc(Cc2ccc(Cl)cc2)nc(Cc2ccc(Cl)cc2)n1 | 85% | 0%
54 | CCOc1cc(Cc2cnc(N)nc2N)cc(Br)c1OC | 83% | 3%
55 | Nc1nc(N)c2c(ccc3[nH]c(-c4ccccc4Cl)nc32)n1 | 100% | 100%
56 | CC(C)c1ccc(Cn2cc(-c3ccncc3)c3cc(OCc4ccccc4)ccc32)cc1.Cl | 99% | 88%
57 | CCCCCCCN(Cc1ccc(OC(C)(C)C(=O)OCC)cc1)C(=O)Cc1ccc(F)cc1F | 93% | 95%
58 | Cc1nc(C)c(-c2cccc(Oc3ccc(Cl)cc3)c2)c(O)c1Br | 96% | 97%
59 | Nc1nc(N)c2cc(Cc3ccc([N+](=O)[O-])cc3)cnc2n1.O=S(=O)(O)O | 91% | 0%
60 | Cc1cccc(Cn2ccc3c4c(N)nc(N)nc4ccc32)c1 | 95% | 98%
61 | CCN(CC)CCCC(C)Nc1c2ccc(Cl)cc2nc2ccc(OC)cc12.Cl.O (centres undefined) | 100% | 100%
62 | CCCCCCCCCC(=O)NCC1CC(Br)=NO1 (centres undefined) | 87% | 42%
63 | CCN(C)C(=O)n1ncc2c3c(N)nc(N)nc3ccc21 | 95% | 0%

Row | Compound | Inhibition (Plasmodium falciparum [1]) | Inhibition (Plasmodium falciparum [2])
64 | CCCCNCc1ccc(OCc2cccc(COc3ccc(CNCCCC)cc3I)c2)c(I)c1.Cl | 87% | 13%
65 | Cl.Oc1c(CNC2CCCCC2)cc(Cl)c2ccccc12 | 98% | 100%
66 | Nc1nc(N)c2c(ccc3c2ccn3Cc2ccc(Br)cc2)n1 | 100% | 98%
67 | Cc1ccc2ccncc2c1N | 96% | 4%
68 | Cl.Oc1ccc2c(CNC3CCCCC3)c(O)ccc2c1CNC1CCCCC1 | 100% | 100%
69 | COc1ccc2c(OC)cccc2c1CNCCCCCCNCc1c(OC)ccc2c(OC)cccc12.CS(=O)(=O)O | 92% | 28%
70 | Nc1nc(N)c2c(Sc3ccccc3)cccc2n1 | 97% | 0%
71 | CCC(C)c1cnc2nc(N)nc(N)c2c1C (centres undefined) | 97% | 1%
72 | Cl.Nc1nc(N)c2c(n1)CCc1cc(Br)ccc1-2 | 87% | 4%
73 | CN(C)C(=S)N/N=C1/C(=O)Nc2ccccc21 | 95% | 96%
74 | Cc1c(Cc2ccc(C(C)C)cc2)cnc2nc(N)nc(N)c12 | 97% | 0%
75 | Cc1cccc(-c2c(C)nc(N)nc2N)c1 | 88% | 0%
76 | CCOc1cc(Cc2cnc(N)nc2N)ccc1OC.Cl | 88% | 0%
77 | CCOc1ccc(CNCCCCCCNCc2ccc(OCC)c3ccccc23)c2ccccc12.CS(=O)(=O)O | 100% | 75%
78 | CCNCCCC(C)Nc1ccnc2cc(Cl)ccc12.O=C(O)C(=O)O (centres undefined) | 100% | 0%
79 | O=c1c2ccc(Sc3ccccn3)cc2n(-c2ccccc2)c2cc(Sc3ccccn3)ccc12 | 89% | 70%
80 | CCc1ccc(Cc2cnc3nc(N)nc(N)c3c2C)cc1CC | 97% | 0%
81 | CN1CCN(c2ccc3[nH]c(-c4ccc5[nH]c(-c6ccc([N+](=O)[O-])c(N)c6)nc5c4)nc3c2)CC1 | 100% | 100%
82 | Cc1nc(C)c(-c2ccc(Oc3ccc([S+](C)[O-])cc3)cc2)c(O)c1Br (centres undefined) | 91% | 64%
